Laboratory results taken from PubChem BioAssay AID1259420 (Broad Institute, 2018).
“And” between values parts separate entries of the source, which are not always exact repeats. Equal values may be shown once. Out of some 1,000 compounds screened, about 250 (25%) were called active. Inconclusive results (about 31%) are left out. These entries were drawn from the full list. Entries with a potency or affinity are not part of this list. Unmarked numbers belong to inactive results. No rule for the calls is given here.

Assay: T. gondii intracellular growth, IFN-gamma absent, dose response, cell-based (AID 1259420);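 also: host cells were HeLa; final incubation lasted 72 hours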
Settings: Toxoplasma gondii growth in host cells, no IFN-gamma

Work on `CCc1cnc(N2CCc3cc(C(=O)NCC4CC4)c(N(C)C)nc3CC2)nc1` yielded a max activity (at 19.5 µM unless noted) of 11.8% [at 0.6 µM].
In the case of `CO[C@@H]1CCN(S(=O)(=O)N(C)C)C[C@@H]1Cc1cccc(C)c1`, the max activity (at 19.5 µM unless noted) is reported as -8.52% [at 10 µM].
For `CCCCOCCOCCOCc1cc2c(cc1CCC)OCO2`, the max activity (at 19.5 µM unless noted) was -10.5% [at 10 µM].
With `Cc1nc(N2CCCC2)nc2c1CCN(C(=O)c1ccoc1C)CC2` the max activity (at 19.5 µM unless noted) was -19.1% [at 10 µM].
In the case of `Cc1cc2nc(CN3CCCC(CCc4ccc(F)cc4F)C3)cc(=O)n2[nH]1` (stereo not given), the max activity (at 19.5 µM unless noted) is reported as 5.72%.
Compound `O=C(Nc1ccc(F)cc1)N1CC(=O)N2[C@H](CO)[C@@H](c3ccc(-c4cccc(F)c4)cc3)[C@@H]2C1` has a max activity (at 19.5 µM unless noted) of -6.88%.
In the case of `O=C(c1cnccn1)N1CC(=O)N2[C@H](CO)[C@H](c3ccc(-c4cccc(F)c4)cc3)[C@H]2C1`, the max activity (at 19.5 µM unless noted) is reported as 15.4% and 19.8%.
Compound `C/C=C/c1ccc([C@H]2[C@@H](CO)N3C(=O)CN(C(=O)Nc4ccc(F)cc4)C[C@@H]23)cc1` has a max activity (at 19.5 µM unless noted) of -13% [at 0.16 µM].
Compound `O=C(c1cnccn1)N1CC(=O)N2[C@H](C1)[C@H](c1ccc(-c3cccc(F)c3)cc1)[C@@H]2CO` has a max activity (at 19.5 µM unless noted) of -9.23% [at 0.16 µM].
For `O=C(c1cnccn1)N1CC(=O)N2[C@H](C1)[C@@H](c1ccc(-c3cccc(F)c3)cc1)[C@@H]2CO`, the max activity (at 19.5 µM unless noted) was 25.6%.
`Cc1ccc(-c2ccc([C@H]3[C@H]4CN(C(=O)NC(C)C)CC(=O)N4[C@H]3CO)cc2)cc1` showed a max activity (at 19.5 µM unless noted) of -10.6% [at 0.6 µM].
In the case of `O=C(c1cnccn1)N1CC(=O)N2[C@H](CO)[C@H](c3ccc(-c4cccc(F)c4)cc3)[C@@H]2C1`, the max activity (at 19.5 µM unless noted) is reported as -10.6% [at 0.3 µM].
For `O=C(Nc1ccc(F)cc1)N1CC(=O)N2[C@H](CO)[C@@H](c3ccc(-c4cccc(F)c4)cc3)[C@H]2C1`, the max activity (at 19.5 µM unless noted) was 13.4%.
Work on `CC1CCCCN1C(=O)c1ccnn1-c1ccc2ccc(-c3ccccc3)cn12` (stereo not given) yielded a max activity (at 19.5 µM unless noted) of -6.05% [at 5 µM].
Compound `CC(=O)O[C@@H]1CC2C(C)(CC[C@H](O)C2(C)C)C2CC[C@]3(C)C(=CC(=O)O[C@H]3c3ccoc3)C21C` (stereo not given in full) has a max activity (at 19.5 µM unless noted) of -5.91% [at 10 µM].
In the case of `CC(C)n1cnc2c(NCC3CC3)nc(C3CCN(C(=O)c4cccc(F)c4F)CC3)cc21`, the max activity (at 19.5 µM unless noted) is reported as 5.98% [at 1.2 µM].
With `Cc1ccccc1-c1ccc(C2[C@@H]3CN(Cc4cocn4)C[C@H]2N3)cc1` (stereo not given in full) the max activity (at 19.5 µM unless noted) was 20.2%.
Work on `COCC1COCCC12CCN(C(=O)c1ccc(C)nc1)CC2` (stereo not given) yielded a max activity (at 19.5 µM unless noted) of 6.91% [at 2.6 µM].
For `CCCN(C/C=C/I)C1CCc2cccc(O)c2C1` (stereo not given), the max activity (at 19.5 µM unless noted) was 15.1%.
`CC(C)NC(=O)N1CC(=O)N2[C@@H](CO)[C@H](c3ccc(/C=C/c4ccccc4)cc3)[C@@H]2C1` gave a max activity (at 19.5 µM unless noted) of -13.4% [at 0.16 µM].
For `O=C(C1CCOCC1)N1CC(=O)N2[C@H](C1)[C@H](c1ccc(/C=C/c3ccccc3)cc1)[C@@H]2CO`, the max activity (at 19.5 µM unless noted) was -15.6% [at 2.6 µM].
`CC1=NN(C2CCS(=O)(=O)C2)C(=O)C1(Sc1ccccc1)Sc1ccccc1` (stereo not given) gave a max activity (at 19.5 µM unless noted) of 14.4% [at 10 µM].
Compound `CC(C)C#Cc1ccc([C@@H]2[C@@H](CO)N(C(=O)c3cccc(F)c3)[C@H]2C#N)cc1` has a max activity (at 19.5 µM unless noted) of -12.4% [at 10 µM].
For `CC(C)CC#Cc1ccc([C@H]2[C@@H](CO)N3C(=O)CN(C(=O)c4cccc(F)c4)C[C@@H]23)cc1`, the max activity (at 19.5 µM unless noted) was 25.4%.
Work on `O=C(CC1CC1)N[C@H]1CN(C(=O)c2ccoc2)C[C@@H]2CCCO[C@H]21` yielded a max activity (at 19.5 µM unless noted) of -10.1% [at 10 µM].
Work on `CCc1c(C)sc2c1CCN(Cc1nc(-c3cccc(C)c3)oc1C)C2c1ccccc1` (stereo not given) yielded a max activity (at 19.5 µM unless noted) of -7.44% [at 0.08 µM].
For `O=C1CNC[C@@H]2[C@@H](c3ccc(C#Cc4cccnc4)cc3)[C@@H](CO)N12`, the max activity (at 2.6 µM) was 9.41% and the max activity (at 10 µM) was -13%.
In the case of `CC(C)(O)C#Cc1cccc(-c2n[nH]c(Cc3ccccc3)n2)c1`, the max activity (at 19.5 µM unless noted) is reported as 21.1%.
With `O=S(=O)(c1ccc2c(c1)CCCC2)N1CCC2(CC1)NCCN=C2NCc1ccc2c(c1)OCO2` the max activity (at 19.5 µM unless noted) was -6.04% [at 0.08 µM].
`Cc1cccc(CNC2=NCCNC23CCN(S(=O)(=O)c2ccc4c(c2)CCCC4)CC3)c1` showed a max activity (at 19.5 µM unless noted) of -9.87%.
`CCc1ccc(S(=O)(=O)N2CCC3(CC2)NCCN=C3NCc2cc(F)cc(F)c2)cc1` showed a max activity (at 19.5 µM unless noted) of -11.1% [at 0.08 µM].
With `Cc1ccc(CNC2=NCCNC23CCN(S(=O)(=O)c2ccc(Cl)s2)CC3)cc1` the max activity (at 19.5 µM unless noted) was -6.39% [at 2.6 µM].
For `CCc1ccccc1-c1cccc(-n2cnnc2)c1`, the max activity (at 19.5 µM unless noted) was 23.8% [at 10 µM].
For `CCc1cc(C(=O)Nc2ccc(C)cc2-c2cc(C)[nH]n2)c2c(C)noc2n1`, the max activity (at 19.5 µM unless noted) was -5.68% [at 5 µM].
Compound `CN(C)CCN1CCOCC2(CCCN(C(=O)c3ccc4cc[nH]c4c3)C2)C1` (stereo not given) has a max activity (at 19.5 µM unless noted) of -5.04% [at 2.6 µM].
Compound `COCC1CN(Cc2cc(C)on2)Cc2c1cnn2CC1CC1` (stereo not given) has a max activity (at 19.5 µM unless noted) of -5.27% [at 10 µM].
Work on `COc1ccc(-n2c(C)c([N+](=O)[O-])c3ccc(O)cc32)cc1` yielded a max activity (at 19.5 µM unless noted) of 7.23% [at 1.2 µM].
For `COc1ccc(S(=O)(=O)N2CCCCN3[C@H](C2)[C@@H](c2ccc(C#CCC(C)C)cc2)[C@@H]3CO)cc1`, the max activity (at 19.5 µM unless noted) was 29.4% [at 10 µM].
`COCCC(=O)C1Cc2nc(-c3ccccc3)sc2N1CC1CC1` (stereo not given) gave a max activity (at 19.5 µM unless noted) of -9.12% [at 0.3 µM].
`O=C(C1CCCCC1)N1C[C@@H]2N[C@H](C1)C2c1ccc(-c2ccccc2F)cc1` (stereo not given in full) showed a max activity (at 19.5 µM unless noted) of 13.7% [at 2.6 µM].
Compound `C=CCN1C(=O)CC[C@H]2[C@@H]1CCN2S(=O)(=O)CC` has a max activity (at 19.5 µM unless noted) of -17.5% [at 10 µM].
In the case of `CCCNC(=O)N1C[C@@H]2N[C@H](C1)C2c1ccc(-c2ccc(OC)cc2)cc1` (stereo not given in full), the max activity (at 19.5 µM unless noted) is reported as 11.6% [at 21 µM].
`Cc1ccc(CN2CC3CN(Cc4cccc(F)c4)CC3C2)s1` (stereo not given) gave a max activity (at 19.5 µM unless noted) of -13.6% [at 1.2 µM].
`Cc1cnc(N2CCC3(CCN(CC4CC4)C3=O)CC2)nc1` showed a max activity (at 19.5 µM unless noted) of -10.4%.
